# Source: PubChem (The Scripps Research Institute Molecular Screening Center)
# TEAD-YAP block: TEAD-YAP interaction inhibition; HEK-TIYL cells, TEAD-Gal4/YAP UAS-luciferase luminescence; inhibition, % at 9.12 µM; 640,000 compounds, 1.4% hits; AID 1259422; in the data active = inhibition above about 32%;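 note: 0% = median of test compound wells and 100% = reference inhibitor wells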
# FBW7 act: human FBW7 E3 ligase activation, primary screen; 650,000 compounds, 0.13% hits; Q969H0; normalized activity (activation), % at 26.1 µM; AlphaScreen FBW7–phospho-cyclin E peptide binding, activator screen; in the data active = normalized activity above about 1.9%;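 note: purified mutant Fbw7 with reduced substrate affinity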
# GPR151 ag: activators of human GPR151. AID 1508602. activation, % at 11.2 µM. 650,000 compounds, 1% hits. Q8TDV0. PathHunter beta-arrestin GPR151 cells, luminescence; in the data active = activation above about 4.9%;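 note: 0% = median of compound wells and 100% = cells with positive control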
# MITF primary: human MITF inhibition, primary screen; inhibition, % at 2.6 µM; AID 1259374; O75030; 650,000 compounds, 0.91% hits; AlphaScreen MITF homodimerization, bead proximity signal; in the data active = inhibition above about 50%;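 note: 0% = vehicle wells with protein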
# Target sequence (O75030 whole entry, looked up): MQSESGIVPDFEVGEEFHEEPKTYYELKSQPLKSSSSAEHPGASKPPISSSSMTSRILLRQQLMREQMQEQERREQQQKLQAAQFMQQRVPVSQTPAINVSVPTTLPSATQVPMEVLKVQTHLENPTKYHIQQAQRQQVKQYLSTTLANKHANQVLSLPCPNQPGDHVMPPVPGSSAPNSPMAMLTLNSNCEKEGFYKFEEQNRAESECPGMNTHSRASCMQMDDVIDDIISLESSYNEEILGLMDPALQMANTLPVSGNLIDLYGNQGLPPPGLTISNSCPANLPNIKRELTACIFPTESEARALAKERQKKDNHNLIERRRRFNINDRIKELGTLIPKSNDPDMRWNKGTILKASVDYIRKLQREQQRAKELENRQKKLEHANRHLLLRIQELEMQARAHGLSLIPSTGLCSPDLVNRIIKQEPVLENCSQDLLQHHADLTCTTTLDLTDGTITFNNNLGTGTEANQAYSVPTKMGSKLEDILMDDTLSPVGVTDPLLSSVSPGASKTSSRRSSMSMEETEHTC
# GPR151 confirm: human GPR151 activation, confirmation screen. activation, % at 11.2 µM. GPR151 PathHunter beta-arrestin cells, luminescence, 90 min; % of EA-reagent control over plate median. shares compounds with GPR151 ag. 6,700 tested, under 10 active. AID 1508609;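 active = mean percent activation across replicates above the confirmation screen cutoff of 4.91%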
# GPR119 counter: counter-screen for GPR151 activators: effect on human GPR119. 6,700 compounds, 0.3% hits. GPR119 PathHunter beta-arrestin cells, luminescence, 90 min; 0 = compound-well median, 100 = enzyme-acceptor control. shares compounds with GPR151 ag. AID 1508611. activation, % at 11.2 µM;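 active = mean percent activation in the counterscreen above 29.09%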;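 note: counterscreen on off-target GPR119 to flag nonselective hits from the GPR151 activator screen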
# Active calls of the source: *; . = no result shown; ! = not confirmed by another sample. Shown are actives, neighbours in structure and some others; about 3.5% of the full set was active somewhere.
SMILES,TEAD-YAP block,FBW7 act,GPR151 ag,MITF primary,GPR151 confirm,GPR119 counter
CCC(c1nnnn1C(C)C)N1CCN(C)CC1 (stereo unspecified),-4.0,0.1,1.4,3.8,.,.
Cc1ccc(N2CCN(Cc3ccccc3[N+](=O)[O-])CC2)cc1,-9.8,-0.3,-0.3,6.5,.,.
Cc1nc2ccc(Cl)cc2c(=O)n1-c1cccc(Br)c1,5.5,0.1,-1.9,-6.8,.,.
COC(=O)C1CC2CCCN2C12C(=O)N(C)c1ccccc12 (stereo unspecified),-14.2,-0.1,1.1,-5.8,.,.
CCN(Cc1ccccc1)C(=O)C(Cl)(Cl)Cl,5.5,-0.1,6.0*,1.9,-0.7,2.3
CC(C)OC(=O)Nc1ccc(N/C(N)=N/[N+](=O)[O-])cc1,9.9,0.7,0.4,11.3,.,.
C=CCO/N=C/c1c[nH]c2ccc(Br)cc12,-6.8,0.0,1.3,7.5,.,.
CC1(C)CC(=O)CCP1(=S)c1ccccc1 (stereo unspecified),-2.2,0.1,0.0,11.6,.,.
N#Cc1ccc(NC(=O)CSc2n[nH]c(-c3cccs3)n2)cc1Cl,-2.6,0.1,11.4*,-2.2,0.2,13.1
OC1(c2ccc(F)cc2)CC2CCC(C1)N2 (stereo unspecified),-1.2,0.1,1.0,7.6,.,.
O=C(c1cnn(-c2ccccc2)n1)N1CC2CC(C1)c1cccc(=O)n1C2 (stereo unspecified),-1.5,0.2,-1.5,17.6,.,.
CCOC(=O)C1=C(C)OC(N)=C(C#N)C12C(=O)N1c3c(cc(CC)cc32)C(C)CC1(C)C (stereo unspecified),4.0,0.0,9.0*,10.8,-0.5,-7.6
N#CCC(=O)NN1Cc2ccccc2C1=N,1.2,0.0,6.8*,-3.8,-0.3,7.9
COc1ccc(OC)c(N2Cc3ccccc3C2=N)c1,-11.4,0.0,5.9*,-13.6,0.1,3.4
CCNC(=O)c1c(CC)n(CC2CCCN2CC)c(C)cc1=O (stereo unspecified),-2.2,0.2,-0.7,-15.7,.,.
CC(C(=O)N1CCC2(CC1)OCCO2)C1Sc2ccccc2NC1=O (stereo unspecified),-5.7,0.0,9.2*,-8.0,0.5,-7.7
CC1(c2ccc3ccccc3c2)NC(=O)N(CC(=O)Nc2ccc(C#N)c(Cl)c2)C1=O (stereo unspecified),0.6,-0.1,-0.5,9.2,.,.
CCN1CCN(Cc2cccc(Br)c2)CC1,5.0,0.5,0.6,16.1,.,.
CCN1CCN(Cc2cc(Br)cc(OC)c2O)CC1,-1.6,0.1,6.6*,30.9,0.1,-0.9
COc1ccccc1N1CCN(Cc2ccc([N+](=O)[O-])cc2)CC1,7.5,-0.1,5.5*,37.3,-0.9,8.1
N#Cc1ccc(NC(=O)COC(=O)c2n[nH]c3ccccc23)cc1Cl,3.0,0.1,0.2,6.6,.,.
O=C(O)CCn1cc(C=C2C(=O)NC(=O)NC2=O)c(-c2ccc(Br)cc2)n1,14.7,-0.1,5.4*,0.9,2.6,-3.5
CCCCCCn1c(N)c(C(=O)NCCCOC)c2nc3ccccc3nc21,-10.7,1.8,-0.8,14.0,.,.
CCOc1ccc(-n2c(/C=C/c3ccccc3)nc3ccccc3c2=O)cc1,13.0,0.0,6.9*,-4.1,0.1,-6.2
Cc1nc(SCc2ccccc2)[nH]c(=O)c1CC(=O)N1CCN(Cc2ccccc2)CC1,-1.4,0.0,6.2*,6.3,0.2,-7.3
CC[n+]1c(/C=C/C=C2\N(C)c3ccccc3C2(C)C)n(-c2ccccc2)c2ccc(C)cc21,91.4*,-0.1,11.0*,-8.5,3.0,38.8*
Cc1[nH]c2c(Cl)ccc(Cl)c2c1CCN,-1.0,0.0,6.8*,0.4,0.4,1.3
C[C@H](N)[C@H](O)c1ccc(O)c(O)c1,-1.9,-0.2,5.7*!,84.4*,1.0,5.3
CC(C)COC(NC(=O)CC(C)C)C(Cl)(Cl)Cl (stereo unspecified),2.3,-0.1,1.9,-2.5,.,.
